Assay results taken from PubChem BioAssay.
For some assays here: Potency and affinity values are given separately. The source made the active and inactive calls. Unless noted, how the calls were made is not given here.

Tests used:
[1] = antimalarial activity against Dd2 strain (AID 2302;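 active means growth inhibition above 50% at the single 2 µM test dose, taken to imply half-maximal potency below 2 µM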;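 further: 0% = DMSO untreated growth and 100% = chloroquine plus artemisinin killed control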); conditions: P. falciparum Dd2 in RBCs, LDH growth readout, 72 h; at 2 µM; hits give high values
[2] = HepG2 cytotoxicity, primary screen, cytotoxicity control for P. falciparum antimalarial project, cell-based, ATP luminescence (AID 2303;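 active means inhibition above 50%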;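 further: 0% = DMSO wells and 100% = digitonin-killed cells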); conditions: HepG2 viability, 24-48 h, at 10 µM, hits give high values
[3] = biological target: L-lactate dehydrogenase (Plasmodium falciparum (isolate CDC / Honduras)) (UniProt Q27743); assay: PfLDH activity inhibition – cell lysate, 3D7 strain, counter-screen for P. falciparum growth inhibition project (AID 2304);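 further: 0% = vehicle and 100% = reference inhibitor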; conditions: P. falciparum 3D7 crude extract, LDH APAD/NBT absorbance; at 2 µM; hits give high values
[4] = inhibition of 3D7 malaria parasite growth – strain 3D7 (AID 2306);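 further: 0% = DMSO wells and 100% = chloroquine plus artemisinin control wells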; conditions: P. falciparum 3D7 erythrocytic growth, LDH absorbance, 72 h; at 2 µM; hits give high values
[5] = biological target: Calcium-dependent protein kinase 1 (Plasmodium falciparum (isolate 3D7)) (UniProt P62344); assay: PfCDPK1 kinase inhibitors, biochemical, TCAMS library (AID 1159585; cut-off not given, nearly all actives have IC50 up to about 0.98 µM;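 further: inhibitors leave more ATP so luminescence rises with inhibition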); conditions: recombinant PfCDPK1, Kinase-Glo ATP depletion luminescence
[6] = biological target: Plasmodium falciparum protein kinase 6 (PK6, PF3D7_1337100) (UniProt Q8IDW1); assay: PfPK6 kinase inhibitors, biochemical, TCAMS library (AID 1159586); conditions: recombinant PfPK6, Kinase-Glo ATP depletion luminescence
[7] = biological target: Protein kinase 7 (PK7), Plasmodium falciparum 3D7 (PF3D7_0213400) (UniProt Q7YTF7); assay: inhibition of Plasmodium PK7 catalytic activity – biochemical, TCAMS antimalarial set, Kinase-Glo luminescence (AID 1159587); conditions: recombinant PfPK7, Kinase-Glo ATP depletion luminescence
[8] = biological target: Calcium-dependent protein kinase 4 (Plasmodium falciparum (isolate 3D7)) (UniProt Q8IBS5); assay: PfCDPK4 kinase inhibitors, biochemical, TCAMS library (AID 1159588; cut-off not given, nearly all actives have IC50 up to about 0.91 µM); conditions: recombinant PfCDPK4, Kinase-Glo ATP depletion luminescence
Sequence of Calcium-dependent protein kinase 4 (Plasmodium falciparum (isolate 3D7)) (Q8IBS5 whole entry, looked up): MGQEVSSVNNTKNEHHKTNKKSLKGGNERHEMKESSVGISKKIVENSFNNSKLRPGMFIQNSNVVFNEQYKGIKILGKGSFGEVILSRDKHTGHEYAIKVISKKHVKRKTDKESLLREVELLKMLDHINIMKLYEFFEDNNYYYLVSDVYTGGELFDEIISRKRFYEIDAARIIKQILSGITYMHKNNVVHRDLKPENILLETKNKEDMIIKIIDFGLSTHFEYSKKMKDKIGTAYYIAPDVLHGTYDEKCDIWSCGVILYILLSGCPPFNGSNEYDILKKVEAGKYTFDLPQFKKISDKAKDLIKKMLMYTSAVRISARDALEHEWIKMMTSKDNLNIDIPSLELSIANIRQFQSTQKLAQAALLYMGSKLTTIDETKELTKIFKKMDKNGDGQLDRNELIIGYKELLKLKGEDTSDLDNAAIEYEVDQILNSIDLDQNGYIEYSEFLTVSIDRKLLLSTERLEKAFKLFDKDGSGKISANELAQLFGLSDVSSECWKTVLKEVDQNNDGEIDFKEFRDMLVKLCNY

Sequence of L-lactate dehydrogenase (Plasmodium falciparum (isolate CDC / Honduras)) (Q27743 whole entry, looked up): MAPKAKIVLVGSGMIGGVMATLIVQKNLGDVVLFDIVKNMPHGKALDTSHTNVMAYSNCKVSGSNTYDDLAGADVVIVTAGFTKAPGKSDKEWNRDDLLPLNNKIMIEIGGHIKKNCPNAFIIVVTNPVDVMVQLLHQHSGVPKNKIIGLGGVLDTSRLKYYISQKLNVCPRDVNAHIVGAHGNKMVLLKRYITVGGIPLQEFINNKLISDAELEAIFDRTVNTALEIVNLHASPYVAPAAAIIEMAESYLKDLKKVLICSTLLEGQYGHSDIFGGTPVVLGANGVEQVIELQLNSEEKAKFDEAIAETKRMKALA
Sequence of Calcium-dependent protein kinase 1 (Plasmodium falciparum (isolate 3D7)) (P62344 whole entry, looked up): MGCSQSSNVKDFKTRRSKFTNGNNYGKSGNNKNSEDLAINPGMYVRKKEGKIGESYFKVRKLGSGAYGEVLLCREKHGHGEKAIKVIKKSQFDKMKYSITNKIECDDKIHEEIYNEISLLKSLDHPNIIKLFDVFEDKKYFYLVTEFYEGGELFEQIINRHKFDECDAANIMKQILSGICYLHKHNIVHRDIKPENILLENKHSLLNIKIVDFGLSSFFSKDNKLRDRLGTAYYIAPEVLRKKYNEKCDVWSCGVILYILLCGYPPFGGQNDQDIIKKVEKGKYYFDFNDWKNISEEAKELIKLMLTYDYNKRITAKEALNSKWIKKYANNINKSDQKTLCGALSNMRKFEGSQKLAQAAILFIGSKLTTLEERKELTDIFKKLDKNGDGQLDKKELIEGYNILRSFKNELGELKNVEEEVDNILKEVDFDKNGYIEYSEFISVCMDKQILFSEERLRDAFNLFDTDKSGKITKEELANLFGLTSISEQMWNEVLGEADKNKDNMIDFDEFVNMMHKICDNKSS
Sequence of Plasmodium falciparum protein kinase 6 (PK6, PF3D7_1337100) (Q8IDW1 1-305): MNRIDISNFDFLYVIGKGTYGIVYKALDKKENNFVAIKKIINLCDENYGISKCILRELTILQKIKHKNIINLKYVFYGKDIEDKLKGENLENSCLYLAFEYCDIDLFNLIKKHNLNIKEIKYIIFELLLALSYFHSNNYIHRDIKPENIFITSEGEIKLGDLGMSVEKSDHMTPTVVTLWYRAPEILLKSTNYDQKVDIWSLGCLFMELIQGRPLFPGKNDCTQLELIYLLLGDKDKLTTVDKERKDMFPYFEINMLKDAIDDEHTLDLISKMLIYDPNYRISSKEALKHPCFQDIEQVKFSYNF
Sequence of Protein kinase 7 (PK7), Plasmodium falciparum 3D7 (PF3D7_0213400) (Q7YTF7 1-343): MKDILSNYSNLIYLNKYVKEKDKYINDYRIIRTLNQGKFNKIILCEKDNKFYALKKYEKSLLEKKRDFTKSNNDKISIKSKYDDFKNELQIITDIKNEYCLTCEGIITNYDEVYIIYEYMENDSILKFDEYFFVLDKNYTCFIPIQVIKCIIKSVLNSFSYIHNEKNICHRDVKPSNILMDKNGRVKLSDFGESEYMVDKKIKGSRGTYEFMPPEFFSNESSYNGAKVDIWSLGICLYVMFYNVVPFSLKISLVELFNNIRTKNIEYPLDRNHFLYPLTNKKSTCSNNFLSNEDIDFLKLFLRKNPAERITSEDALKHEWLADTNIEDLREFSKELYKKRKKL

CN1CCCC(OC(=O)c2ccccc2)C1 (stereo not given)
active: growth inhibition [4] 100%
inactive: growth inhibition [1] -2% | inhibition [2] 4% | inhibition [3] -5% | outcome [5] | outcome [6] | outcome [7] | outcome [8]

O=C(Nc1ccc(-c2nc3ccccc3[nH]2)cc1)C1CCCN(CC2CC2)C1 (stereo not given)
active: growth inhibition [4] 89%
inactive: growth inhibition [1] 8% | inhibition [2] 6% | inhibition [3] 0% | outcome [5] | outcome [6] | outcome [7] | outcome [8]

COc1ccc(NC(=O)[C@H](Cc2ccccc2)Nc2cc(C)nc(NCCc3ccccc3)n2)cc1
active: growth inhibition [1] 83% | growth inhibition [4] 98%
inactive: inhibition [2] 6% | inhibition [3] -1% | outcome [5] | outcome [6] | outcome [7] | outcome [8]

O=C(NC1CCN(Cc2cccc(C(F)(F)F)c2)CC1)c1ccc(-c2cccc(Cl)c2)s1
inactive: growth inhibition [1] 33% | inhibition [2] 26% | inhibition [3] -1% | outcome [5] | outcome [6] | outcome [7] | outcome [8]
active: growth inhibition [4] 89%

Nc1c(C(=O)NCCCCN2CCN(c3nsc4ccccc34)CC2)sc2ccccc12
active: growth inhibition [4] 86%
inactive: growth inhibition [1] -6% | inhibition [2] 26% | inhibition [3] -5% | outcome [5] | outcome [6] | outcome [7] | outcome [8]

C#CCNCc1ccc(-c2cccc(-c3nc4c(C)cccc4[nH]3)c2)cc1
active: growth inhibition [4] 100%
inactive: growth inhibition [1] 32% | inhibition [2] -4% | inhibition [3] 2% | outcome [5] | outcome [6] | outcome [7] | outcome [8]

Cc1[nH]c2c(C)cccc2c1C1CCN(CCC2CCN(C(=O)/C=C/c3ccc(Cl)c(Cl)c3)CC2)CC1
inactive: inhibition [3] -1% | outcome [5] | outcome [6] | outcome [7] | outcome [8]
active: growth inhibition [1] 79% | inhibition [2] 67% | growth inhibition [4] 100%

COc1cc(Cc2cnc(N)nc2N)cc(OCCCc2cc(OCc3ccccc3)no2)c1OC
inactive: growth inhibition [1] 4% | inhibition [2] 30% | inhibition [3] 2% | outcome [5] | outcome [6] | outcome [7] | outcome [8]
active: growth inhibition [4] 86%

CCOc1cc(Br)c(C(C)NC(=O)c2cccc(OC)c2)cc1OCC (stereo not given)
active: growth inhibition [4] 90%
inactive: growth inhibition [1] 37% | inhibition [2] -1% | inhibition [3] 3% | outcome [5] | outcome [6] | outcome [7] | outcome [8]

Cc1cc(NC(=O)c2cccs2)ccc1OC1CCN(Cc2ccc(C#N)cc2)CC1
inactive: inhibition [2] 34% | inhibition [3] 4% | outcome [5] | outcome [6] | outcome [7] | outcome [8]
active: growth inhibition [1] 92% | growth inhibition [4] 94%

Cc1nc2sccn2c1C(=O)NCCc1ccccc1Cl
active: growth inhibition [4] 96%
inactive: growth inhibition [1] 1% | inhibition [2] 6% | inhibition [3] 3% | outcome [5] | outcome [6] | outcome [7] | outcome [8]

NC1=NC2(CCCCC2)N(OCCCCCCN2C(=O)c3ccccc3C2=O)C(N)=N1
inactive: growth inhibition [1] 16% | inhibition [2] 20% | inhibition [3] 1% | outcome [5] | outcome [6] | outcome [7] | outcome [8]
active: growth inhibition [4] 98%

CS(=O)(=O)CCNCc1ccc(-c2ccc3c(Nc4ccc(F)cc4Cl)ccnc3c2)o1
active: growth inhibition [1] 98% | growth inhibition [4] 100%
inactive: inhibition [2] 29% | inhibition [3] 0% | outcome [5] | outcome [6] | outcome [7] | outcome [8]

O=C(/C=C/c1ccc(Cl)c(Cl)c1)N1CCC(CN2CCC(Cc3nc4ccccc4[nH]3)CC2)CC1
active: growth inhibition [1] 95% | growth inhibition [4] 101%
inactive: inhibition [2] 34% | inhibition [3] -2% | outcome [5] | outcome [6] | outcome [7] | outcome [8]

CCN1CCCC1CNC(=O)c1cc2c(-c3ccc(Cl)cc3)nn(C)c2s1 (stereo not given)
inactive: growth inhibition [1] 20% | inhibition [2] 27% | inhibition [3] -9% | outcome [5] | outcome [6] | outcome [7] | outcome [8]
active: growth inhibition [4] 96%

CC(C)Oc1cc(-c2ccc(S(C)(=O)=O)cc2)nc(N(Cc2cccc(F)c2F)Cc2cccc(F)c2F)n1
active: growth inhibition [1] 99% | growth inhibition [4] 101%
inactive: inhibition [2] 10% | inhibition [3] 4% | outcome [5] | outcome [6] | outcome [7] | outcome [8]

CC(=O)Nc1nc(C(=O)Nc2ccc(-c3ccc(-c4nc5ccc(F)cc5[nH]4)cc3)cc2)cs1
inactive: growth inhibition [1] 33% | inhibition [2] 17% | inhibition [3] -5% | outcome [5] | outcome [6] | outcome [7] | outcome [8]
active: growth inhibition [4] 100%

O=C(NCCCCCN1CCC(c2c[nH]c3ccccc23)CC1)Nc1cccc(Cl)c1
inactive: growth inhibition [1] 0% | inhibition [2] 36% | inhibition [3] -1% | outcome [5] | outcome [6] | outcome [7] | outcome [8]
active: growth inhibition [4] 86%

CS(=O)(=O)c1cccc(-c2cnc3[nH]cc(-c4ccc(C(=O)O)cc4)c3c2)c1
active: growth inhibition [1] 100% | growth inhibition [4] 99%
inactive: inhibition [2] 6% | inhibition [3] -2% | outcome [5] | outcome [6] | outcome [7] | outcome [8]

Cc1ccc(Oc2cnn(C)c(=O)c2Nc2cccc(C(=O)NCCc3ccccn3)c2)c(C)c1
active: growth inhibition [1] 94% | growth inhibition [4] 94%
inactive: inhibition [2] 0% | inhibition [3] -4% | outcome [5] | outcome [6] | outcome [7] | outcome [8]

CC(C)Nc1cc(C(=O)N[C@@H](Cc2ccccc2)[C@H](O)CNC(C)(C)c2cccc(C(F)(F)F)c2)cc(N2CCCCS2(=O)=O)c1
active: growth inhibition [1] 98% | growth inhibition [4] 98%
inactive: inhibition [2] 9% | inhibition [3] 2% | outcome [5] | outcome [6] | outcome [7] | outcome [8]

CCc1ccc(OCCCON2C(N)=NC(N)=NC2(C)C)cc1
active: growth inhibition [1] 95% | inhibition [2] 64% | growth inhibition [4] 95%
inactive: inhibition [3] -8% | outcome [5] | outcome [6] | outcome [7] | outcome [8]

COc1ccc(O)c(C(=O)c2cnc3c(c2)c(-c2ccc(F)cc2)c(C#N)c(=O)n3C)c1
active: growth inhibition [4] 92%
inactive: growth inhibition [1] 14% | inhibition [2] 7% | inhibition [3] -2% | outcome [5] | outcome [6] | outcome [7] | outcome [8]

Cc1ccccc1N1CCN(c2ncc(C(=O)NC3CC3)cc2Cl)CC1
inactive: inhibition [2] 23% | inhibition [3] -2% | outcome [5] | outcome [6] | outcome [7] | outcome [8]
active: growth inhibition [1] 96% | growth inhibition [4] 91%

c1csc(-c2nc(NCC3CCCO3)ncc2-c2ccsc2)n1 (stereo not given)
inactive: inhibition [2] -4% | inhibition [3] 1% | outcome [5] | outcome [6] | outcome [7] | outcome [8]
active: growth inhibition [1] 83% | growth inhibition [4] 89%

COc1ccc(C(=O)CCC(=O)N(CCSC(C)(C)C)Cc2ccc(-c3ccc(CNCCc4ccc(S(C)(=O)=O)cc4)cn3)cc2)cc1F
active: growth inhibition [4] 98%
inactive: growth inhibition [1] 42% | inhibition [2] 9% | inhibition [3] -3% | outcome [5] | outcome [6] | outcome [7] | outcome [8]

Cc1cccc2[nH]c(-c3ccc(-c4cccc(CN5CCN(c6ccncc6)CC5)c4)s3)nc12
active: growth inhibition [1] 99% | growth inhibition [4] 101%
inactive: inhibition [2] 48% | inhibition [3] 6% | outcome [5] | outcome [6] | outcome [7] | outcome [8]

CCOc1ccc(NC(=O)c2cn3nc(-c4ccc(OCC)cc4)cc3nc2C2CCNCC2)cc1
active: growth inhibition [4] 102%
inactive: growth inhibition [1] 39% | inhibition [2] 36% | inhibition [3] -11% | outcome [5] | outcome [6] | outcome [7] | outcome [8]

Nc1ccc(-c2nc3ccc(Cc4ccc5nc(-c6ccc(N)cc6)[nH]c5c4)cc3[nH]2)cc1
inactive: inhibition [2] 47% | inhibition [3] 2% | outcome [5] | outcome [6] | outcome [7] | outcome [8]
active: growth inhibition [1] 96% | growth inhibition [4] 100%

Cc1cc(C(F)(F)F)cc(-n2ncc(-c3ccc(C(=O)NCCNCc4ccccc4)cc3)c2N)n1
active: inhibition [2] 98% | growth inhibition [4] 91%
inactive: growth inhibition [1] 9% | inhibition [3] -1% | outcome [5] | outcome [6] | outcome [7] | outcome [8]

c1ccc2c(CNCCCCCCNCc3c(OCC4CC4)ccc4ccccc34)c(OCC3CC3)ccc2c1
active: growth inhibition [1] 97% | inhibition [2] 100% | growth inhibition [4] 93%
inactive: inhibition [3] -8% | outcome [5] | outcome [6] | outcome [7] | outcome [8]

Clc1ccc(Sc2cncnc2N2CCOCC2)cc1
inactive: growth inhibition [1] -6% | inhibition [3] -2% | outcome [5] | outcome [6] | outcome [7] | outcome [8]
active: inhibition [2] 66% | growth inhibition [4] 95%

CC(C)N1CCN(C(CN2CCN(CCCOc3ccc4ccccc4c3)CC2)c2ccc(F)cc2)CC1 (stereo not given)
inactive: inhibition [3] 5% | outcome [5] | outcome [6] | outcome [7] | outcome [8]
active: growth inhibition [1] 91% | inhibition [2] 59% | growth inhibition [4] 101%

Cc1cc(N2CCCC2)nc(Nc2ccc(NC(=O)c3ccc4c(c3)OCO4)cc2)n1
inactive: inhibition [2] 26% | inhibition [3] -4% | outcome [5] | outcome [6] | outcome [7] | outcome [8]
active: growth inhibition [1] 67% | growth inhibition [4] 101%

COc1ccc(CN(C)C(=O)CCNS(=O)(=O)c2ccc3c(c2)OCCCO3)cc1F
inactive: inhibition [2] 9% | inhibition [3] 0% | outcome [5] | outcome [6] | outcome [7] | outcome [8]
active: growth inhibition [1] 94% | growth inhibition [4] 96%

CN(C)CCCOc1ccc(CN2CC[C@H](NC(=O)c3ccc(Cl)c(Cl)c3)C2)cc1Cl
inactive: growth inhibition [1] 35% | inhibition [3] 1% | outcome [5] | outcome [6] | outcome [7] | outcome [8]
active: inhibition [2] 65% | growth inhibition [4] 100%

O=C(NCC1CCCCC1)c1cc(=O)c2ccccc2o1
active: growth inhibition [1] 77% | growth inhibition [4] 98%
inactive: inhibition [2] -1% | inhibition [3] -2% | outcome [5] | outcome [6] | outcome [7] | outcome [8]

Cc1ccc(-c2ccn(Cc3ccc(OCc4ccccc4)cc3)n2)cn1 (tested in a mixture with another compound)
inactive: inhibition [2] 1% | inhibition [3] -3% | outcome [5] | outcome [6] | outcome [7] | outcome [8]
active: growth inhibition [1] 92% | growth inhibition [4] 93%

CCN(c1ccccc1)S(=O)(=O)c1ccc(NC(=O)c2cc(-c3cc(C)ccc3O)n[nH]2)cc1
active: growth inhibition [1] 55% | growth inhibition [4] 99%
inactive: inhibition [2] 49% | inhibition [3] -3% | outcome [5] | outcome [6] | outcome [7] | outcome [8]

Cc1ccc(O)cc1Nc1ccnc2cc(-c3nccs3)ccc12
inactive: inhibition [3] 2% | outcome [5] | outcome [6] | outcome [7] | outcome [8]
active: growth inhibition [1] 83% | inhibition [2] 63% | growth inhibition [4] 102%
